In PubChem BioAssay (NCATS):
Records with an inconclusive call do not appear. Active and inactive are the calls of the source. Calls come from the whole dose curve; as a rule, active = well fitted curve in the direction sought with a large enough effect; inconclusive = small, poorly fitted or top-dose-only effect, or another doubt; inactive = no such curve, though single readings can be large or run the other way.
% is set by controls: 0 for no effect and ±100 for the full control effect.

These compounds were tested against Metallo-beta-lactamase type 2 (Klebsiella pneumoniae) (UniProt C7C422) (assay: qHTS to identify inhibitors of the New Delhi Metallo-beta-lactamase (NDM): assay validation screen against the NCATS LOPAC Collection (AID 1794843;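 note: nitrocefin turnover by NDM-1 measured as 485 nm absorbance at plateau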)). Settings: NDM-1 enzyme, nitrocefin hydrolysis, absorbance 485 nm; series mostly up to 38.4 µM; activity change, negative = inhibition: at the top concentration.
Metallo-beta-lactamase type 2 (Klebsiella pneumoniae), sequence (C7C422 whole entry, looked up): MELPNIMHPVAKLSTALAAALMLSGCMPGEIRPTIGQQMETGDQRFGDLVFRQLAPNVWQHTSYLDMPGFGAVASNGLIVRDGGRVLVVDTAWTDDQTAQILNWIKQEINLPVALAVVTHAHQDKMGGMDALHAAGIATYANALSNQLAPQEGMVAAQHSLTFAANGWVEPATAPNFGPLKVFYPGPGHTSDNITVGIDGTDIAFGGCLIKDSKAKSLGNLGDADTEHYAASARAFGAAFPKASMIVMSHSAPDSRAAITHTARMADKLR
Summary of the method: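 Enzyme 2 nM final, 50 mM HEPES pH 7.0, 1 uM ZnSO4, 0.01% Tween20; cpds in DMSO, preincub w/ enzyme; + nitrocefin (50 uM stock); A485 at plateau; no-enzyme column as blank.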
For `CNC(=O)c1cc2c(cn1)[nH]c1ccccc12`, the “activity change, negative = inhibition” value was 1.92% (inactive).
In the case of `[Li+]`, the “activity change, negative = inhibition” value is reported as -0.454% (inactive).
With `Cn1c(=O)c2c(nc(/C=C/c3cccc(Cl)c3)n2C)n(C)c1=O` the “activity change, negative = inhibition” value was -6.93% (inactive).
With `COc1ccccc1N1CCN(CCCNc2c(C)c(=O)n(C)c(=O)n2C)CC1` the “activity change, negative = inhibition” value was 1.71% (inactive).
In the case of `Cc1cccc(C)c1OCC(N)C(C)C` (stereo unspecified), the “activity change, negative = inhibition” value is reported as 0.867% (inactive).
In the case of `CC(C)C[C@H](NC(=O)C1OC1C(=O)O)C(=O)NCCCCN=C(N)N` (stereo partly specified), the “activity change, negative = inhibition” value is reported as 1.88% (inactive).
For `N[C@H](C(=O)O)c1cc(O)cc(O)c1`, the “activity change, negative = inhibition” value was 3.27% (inactive).
For `COc1cc(N)c(Cl)cc1C(=O)OCCN1CCCCC1`, the “activity change, negative = inhibition” value was -9.26% (inactive).
In the case of `CCCCCCCCCC(=O)NC(CN1CCOCC1)[C@H](O)c1ccccc1` (stereo partly specified), the “activity change, negative = inhibition” value is reported as -2.42% (inactive).
For `O=C(OCCN1CCOCC1)C1(c2ccccc2)CCCCC1`, the “activity change, negative = inhibition” value was -9.96% (inactive).
In the case of `O=c1ccc2c(OCCCCc3ccccc3)c3ccoc3cc2o1`, the “activity change, negative = inhibition” value is reported as -0.209% (inactive).
With `NCCCCN=C(N)N` the “activity change, negative = inhibition” value was 1.26% (inactive).
`CC(C)(C)c1cc(/C=C(\C#N)C(N)=S)cc(C(C)(C)C)c1O` was tested, and the “activity change, negative = inhibition” value was 1.73% (inactive).
For `NC(=O)CNCCC(c1ccccc1)c1ccccc1`, the “activity change, negative = inhibition” value was 4.92% (inactive).
With `CC#CCOC(=O)c1c(C)nc2sc3c(c2c1N)CCC(O)C3` (stereo unspecified) the “activity change, negative = inhibition” value was 1.04% (inactive).
For `O=c1onc2n1-c1cc(Br)ccc1OC2`, the “activity change, negative = inhibition” value was 5.76% (inactive).
`C=C1C[C@@]23CC[C@H]4[C@@](C)(CCC[C@@]4(C)C(=O)O)[C@@H]2CC[C@]1(O)C3` was tested, and the “activity change, negative = inhibition” value was -0.346% (inactive).
`O=S(=O)(c1cccc2c(Cl)cccc12)N1CCCNCC1` was tested, and the “activity change, negative = inhibition” value was 6.62% (inactive).
For `CCCn1c(=O)c2[nH]c(C3CCCC3)nc2n(CCC)c1=O`, the “activity change, negative = inhibition” value was 1.2% (inactive).
For `Nc1nc2ccc(Cl)cc2c2nc(-c3ccco3)nn12`, the “activity change, negative = inhibition” value was 6.34% (inactive).
`NC1CONC1=O` (stereo unspecified) was tested, and the “activity change, negative = inhibition” value was -14.1% (inactive).
For `COc1ccc(-c2cc3ncc(C)n3c(Nc3ncccc3C(N)=O)n2)cc1OC`, the “activity change, negative = inhibition” value was -3.67% (inactive).
In the case of `CC(C)NCC(O)COc1ccc(CC(N)=O)cc1` (stereo unspecified), the “activity change, negative = inhibition” value is reported as -2.1% (inactive).
For `CCCCC[C@H](CC(=O)NO)C(=O)N[C@H](C(=O)N1CCC[C@H]1CO)C(C)C`, the “activity change, negative = inhibition” value was -5.69% (inactive).
With `O=C(O)CCC(=O)N1CCCC1C(=O)O` (stereo unspecified) the “activity change, negative = inhibition” value was -7.72% (inactive).
`O=C(O)C1CCNCC1` was tested, and the “activity change, negative = inhibition” value was -5.1% (inactive).
`COc1ccccc1N1CCN(CCCCN2C(=O)c3ccccc3C2=O)CC1` was tested, and the “activity change, negative = inhibition” value was 2.92% (inactive).
In the case of `CCCCCCCCCC[Si](C)(C)CCC(=O)NC(Cc1ccc(C)cc1)c1ccccc1` (stereo unspecified), the “activity change, negative = inhibition” value is reported as -4.22% (inactive).
In the case of `Cn1c(=O)[nH]c2ncn(C)c2c1=O`, the “activity change, negative = inhibition” value is reported as -2.79% (inactive).
With `CCCn1c(=O)c2c(ncn2C)n(CCC)c1=O` the “activity change, negative = inhibition” value was 6.2% (inactive).
In the case of `C[C@]12C=CC(=O)C=C1CC[C@@H]1C2=CC[C@]2(C)[C@@H](C(=O)CN3CCN(c4cc(N5CCCC5)nc(N5CCCC5)n4)CC3)CC[C@@H]12`, the “activity change, negative = inhibition” value is reported as 4.75% (inactive).
In the case of `Cc1cccc(C2CN(C)CCc3c2cc(O)c(O)c3Cl)c1` (stereo unspecified), the “activity change, negative = inhibition” value is reported as -10.2% (inactive).
`N=C(N)c1ccc(N)cc1` was tested, and the “activity change, negative = inhibition” value was -8.74% (inactive).
For `COC1(C2=NCCN2)COc2ccccc2O1` (stereo unspecified), the “activity change, negative = inhibition” value was -3.15% (inactive).
In the case of `C=CCn1c(=O)c2c(nc(-c3ccc(S(=O)(=O)O)cc3)n2C)n(C)c1=O`, the “activity change, negative = inhibition” value is reported as -7.73% (inactive).
In the case of `CN1C2CCC1CC(OC(c1ccccc1)c1ccccc1)C2` (stereo unspecified), the “activity change, negative = inhibition” value is reported as -1.78% (inactive).
